Most compounds without a hit are left out; they make up all but 4% or so of the library.
Mtb betalactam: beta-lactam sensitization of Mtb H37Rv, H37Rv | M. tuberculosis H37Rv growth with meropenem, percent inhibition | inhibition, % at 25 µM | 330,000 tested, 0.27% active | AID 434955, 2010; call rule not given here;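 note: growth measured after seven days incubation then overnight dye step; 0% = bacteria only wells and 100% = bacteria with antibiotic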
Mtb FBA inh: Mtb FBA enzyme inhibitors, primary screen, biochemical, fluorescence, strain H37Rv; inhibition, % at 1 µM; purified M. tuberculosis FBA, fluorescence read-out; AID 588726, 2011; 360,000 tested, 2.3% active; Fructose-bisphosphate aldolase (Mycobacterium tuberculosis (strain ATCC 25618 / H37Rv)), …; in the data active = inhibition above about 27%;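 note: 0% = vehicle and 100% = reference inhibitor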
Target sequence (P9WQA3 whole entry, looked up): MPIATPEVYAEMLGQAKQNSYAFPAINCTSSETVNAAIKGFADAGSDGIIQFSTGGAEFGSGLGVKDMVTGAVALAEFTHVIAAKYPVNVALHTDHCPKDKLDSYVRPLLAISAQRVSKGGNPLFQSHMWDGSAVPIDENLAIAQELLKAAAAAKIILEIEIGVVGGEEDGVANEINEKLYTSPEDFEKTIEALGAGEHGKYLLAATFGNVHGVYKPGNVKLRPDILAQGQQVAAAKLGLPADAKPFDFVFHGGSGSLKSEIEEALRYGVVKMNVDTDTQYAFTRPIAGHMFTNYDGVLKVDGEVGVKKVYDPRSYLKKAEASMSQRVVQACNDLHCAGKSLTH
GDH-TPI counter: GDH-TPI coupling enzyme inhibitors, primary screen, artefact control for M. tuberculosis FBA inhibitor project, biochemical, absorbance, full deck; GDH-TPI coupled enzyme counterscreen, NADH absorbance; 360,000 tested, 1.2% active; AID 588335, 2011; inhibition, % at 4.8 µM;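 note: 0% = DMSO wells and 100% = wells lacking the enzyme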
MazF activator: activators of E. coli MazEF toxin-antitoxin RNase, primary screen, biochemical, fluorescence, uHTS | 350,000 tested, 0.32% active | activation, % at 20 µM | FAM/BHQ RNA-DNA oligo cleavage fluorescence, 5 h | AID 504720, 2011; in the data active = activation above about 50%
Target sequence (P0AE70 whole entry, looked up): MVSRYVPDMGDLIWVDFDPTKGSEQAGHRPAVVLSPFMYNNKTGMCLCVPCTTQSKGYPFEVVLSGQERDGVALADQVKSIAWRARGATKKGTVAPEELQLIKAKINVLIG
CCHFV vOTU inh: CCHFV vOTU protease inhibitors, primary screen, biochemical, Pep-AMC substrate, fluorescence | Crimean-Congo hemorrhagic fever virus L polyprotein viral ovarian tumor (vOTU) protease … | 370,000 tested, 0.55% active | inhibition, % at 11.5 µM; note: 0% = vehicle wells with enzyme and 100% = no enzyme wells
Numbers without * were called inactive; . = no result shown; + = active, no number. Cut-off read from the data, not from the text of the source, unless noted: active = inhibition above about 30%; inactive = the rest.

SMILES | Mtb betalactam | Mtb FBA inh | GDH-TPI counter | MazF activator | CCHFV vOTU inh
O=C(OCc1nnc(-c2ccc(Cl)cc2)o1)c1ccc(O)cc1 | 4 | 0 | 0 | 4 | -10
O=C(O)Cc1ccc(C(=O)c2cccs2)s1 | 14 | -9 | 37* | 0 | 14
CCCc1c(C(=O)N/N=C/c2cccc3ccccc23)nnn1-c1nonc1N | -1 | 2 | 32* | -27 | -1
O=C1/C(=C/c2cccnc2)SC(=S)N1NS(=O)(=O)c1ccccc1 | 4 | 0 | 34* | 7 | 8
COc1ccc(C2=NN(C(=O)c3cccs3)C(O)(C(F)(F)F)C2)cc1 (stereo not given) | 5 | 2 | 2 | -1 | 3
CS(=O)(=O)c1ccc2sc(NC(=O)c3cc4ccccc4o3)nc2c1 | 3 | 5 | 72* | 0 | -12
Cc1cc(NC(=O)CSCC(=O)OCC(=O)c2cccc(Br)c2)no1 | 3 | -1 | -1 | 0 | 8
Cc1cnc(NC(=O)c2sc(Nc3ccccc3)nc2N)o1 | -4 | -1 | 31* | 32 | 6
COc1ccc(-c2cc(C(=O)NN=Cc3ccccc3F)[nH]n2)cc1 | . | . | . | . | -2
COC(=O)c1sc(=S)n(Cc2ccccc2)c1C | -2 | 5 | 46* | -2 | 2
COC(=O)C1=CN(C(C)C)C=C(C(=O)OC)C1c1cccc(OC)c1 | -6 | + | 17 | 1 | -211
COCCNC(=O)/C(C#N)=C/c1cccs1 | -3 | 0 | 48* | -4 | 1
Cc1c(Cc2ccccc2)c(=O)oc2c(C)c(OC(C)C(=O)NCC3CCC(C(=O)O)CC3)ccc12 (stereo not given) | -3 | 15 | -10 | -4 | -6
Cc1ccc(Cn2cc(CN3[C@@H](Cc4ccccc4)COc4cc(Br)ccc4S3(=O)=O)nn2)cc1 | . | . | . | . | 14
COc1ccccc1CCC[C@@H](CCS(=O)(=O)C(C)C)CC1CCCCC1 | . | . | . | . | 8
O=C(COc1ccccc1[N+](=O)[O-])N/N=C/C=C/c1ccco1 | 4 | -1 | 49* | 4 | 1
Cc1ccccc1NC(=S)N/N=C/c1ccc(O)cc1O | -1 | 2 | 56* | 8 | 1
CCN=c1scc(-c2ccco2)n1/N=C/c1ccc(OC)c(O)c1 | 98 | -1 | 32* | 4 | 3
Cc1ccc(C=NNc2nc3c([nH]2)c(=O)n(C)c(=O)n3C)cc1 | . | 5 | 46* | 11 | 13
COC(=O)Cc1nnn2c1[C@H](C)[C@@H](OC)c1cccc(Cl)c1-2 | . | . | . | . | -8
CC(/C=N\NC(=O)CSc1nnc(-c2ccc(Br)cc2)n1-c1ccccc1)=C\c1ccco1 | . | . | . | . | 6
O=C(Oc1ccc2c3c(c(=O)oc2c1)CCC3)c1ccco1 | 90 | + | 7 | -5 | -307
C=C1CC(COc2ccc3c(C)c(Cl)c(=O)oc3c2)(c2ccccc2)OC1=O (stereo not given) | . | 121* | 19 | -4 | -27
CCC(=O)/C=C1/Sc2ccc(OC)cc2N1CCO | 7 | -7 | 12 | 1 | 4
CCC(=O)Nc1nnc(/C=C/c2ccc(OC)cc2)s1 | 1 | -12 | 43* | -5 | -33
SMILES | Mtb betalactam | Mtb FBA inh | GDH-TPI counter | MazF activator | CCHFV vOTU inh
COc1ccccc1Nc1c2ccccc2nc2ccccc12 | -10 | 1 | 0 | 17 | -9
Cc1oc2c(CN3CCCC3)c(O)ccc2c(=O)c1-c1ccccc1 | 5 | 118* | 11 | -3 | .
O=C(NCc1cccnc1)c1ccc(=O)oc1 | 6 | -1 | 43* | 5 | 25
COc1ccccc1/C=C/C=N/NC(=O)CCn1cnc2ccccc21 | -5 | 0 | 33* | -1 | 2
Cc1nc2ccc(S(=O)(=O)NCC(=O)NCc3ccccc3Cl)cc2s1 | . | . | . | . | 0
CCNC(=O)/C(C#N)=C/c1c(N2CCCCCC2)nc2c(C)cccn2c1=O | -1 | -2 | 13 | 1 | 8
COc1cc(N)c(Cl)cc1C(=O)OCC(=O)N1c2ccccc2NC(=O)C1(C)C | 3 | 1 | 2 | -3 | -10
CCC(C)(C)NC(=O)CN(Cc1ccco1)C(=O)CCC(=O)Nc1nccs1 | -6 | 11 | -1 | 5 | 9
CC(=O)Nc1cccc(-c2cc3c(c4c2ccn4C)C2CCC3O2)c1 (stereo not given) | . | 161* | . | . | -44
COC(=O)C[C@@H]1CC[C@H]2[C@H](COc3ccc(NC(=O)Nc4ccc(Cl)cc4)cc3C(=O)N2C)O1 | . | . | . | . | 9
C/C(=N\Nc1c([N+](=O)[O-])c(C)nn1C)c1ccc(F)cc1F | -2 | 0 | 33* | 6 | 14
CC1(C)CC(=O)C2=C(C1)Nc1ccccc1NC2c1nc2ccccc2[nH]1 (stereo not given) | 0 | -2 | 32* | 5 | 5
COc1ccc(C2=NS(=O)(=O)N(C)C(C(=O)N3CCC(C)CC3)=C2)cc1 | 5 | 0 | 31* | -4 | 6
COC(=O)Nc1nnc(/C=C/c2ccccc2)s1 | 2 | + | 24 | 2 | -134
O=c1[nH]c(=S)n(C2CCCCC2)c(O)c1C=NCCN1CCOCC1 | 11 | -7 | 45* | 8 | -2
COc1ccc(/C=N/N2C(=O)c3ccccc3C2=O)cc1 | -1 | 3 | 7 | 0 | 12
COc1ccc(NC(=O)CN(C)S(=O)(=O)c2ccccc2)c([N+](=O)[O-])c1 | -6 | -1 | 11 | 263* | 5
COc1cc(C#Cc2c(-c3cncn3C)n(C)c3ccc(-c4ccc(OC)nc4)cc23)cc(OC)c1 | 99 | 8 | 14 | -5 | 7
CCOc1ccc(C2C(C(=O)OC)=CN(CCOC)C=C2C(=O)OC)cc1 | 2 | + | 8 | 9 | -296
C=CCN=C1S/C(=C\N(C)C)C(=O)N1S(=O)(=O)c1ccc(C)cc1 | -1 | -3 | 36* | 7 | 10
Cc1cc(OC(C)C(=O)NCc2cccnc2)c2c(C)c(Cc3ccccc3)c(=O)oc2c1 (stereo not given) | -2 | 19 | 20 | 15 | 2
N#Cc1ccc(OCCCN2CCC(C(O)(c3ccccc3)c3ccccc3)CC2)cc1 | . | . | . | . | -3
CCN(CC)C(=O)[C@H]1C[C@H](CC(=O)NCc2ccco2)C(=O)N2CCc3c([nH]c4cc(-c5ccco5)ccc34)[C@]12C | . | 27 | -5 | 6 | -19
O=C(CN1CCOCC1)NNc1c2ccccc2nc2ccccc12 | 3 | 4 | -1 | 14 | -12
COC(=O)c1nc(-c2ccc(C)cc2)oc1N(C)C | -1 | 115* | 18 | 12 | -46
CN(C(=O)COC(=O)c1ccc([N+](=O)[O-])cc1N)c1ccccc1 | 6 | 0 | 9 | 70* | -4
CCc1ccc(-c2cc(C(=O)O)c3ccccc3n2)s1 | 7 | 152* | 38* | 2 | -225
COc1cccc(CNC(=O)C2CCCN(S(=O)(=O)c3c(C)noc3/C=C/N(C)C)C2)c1 (stereo not given) | -8 | 0 | 34* | 6 | 8

Compound activity from PubChem BioAssay.
